Consider 40 compounds from PubChem BioAssay (NCI).

This is part of a sample that, as a whole, favours compounds with a hit. Of some 83,000 tested, about 20% had one in any assay.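 Step 1: grow cells in 96-well plates. Step 2: add test compound at a single concentration. Step 3: incubate 48 h. Step 4: record percent growth.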 Values without a mark were called inactive. Activity calls are given as the source filed them. The calls were made as follows: active = growth percent below 10; inactive = the rest.

The first assay concerns SR leukemia. The assay can be described thus: NCI-60 one-dose screen, 48 h (100 = growth as untreated, 0 = no growth, -100 = all killed). To be noted: 10 µM unless noted.
Consider `CCCCc1nc2c(N)nc3ccccc3c2n1Cc1cccc(CN)c1`, for which the growth is 2.23% (active).
As for `CCCCCCCCCCCC(=O)NC(C)(C)C(=O)N1CCCC1C(=O)NC(C)(C)C(=O)NC(C)(C)C(=O)N1CCCC1C(=O)NC(C)(C)C(=O)NC(C)(C)C(=O)N1CCCC1C(=O)NC(C)C(=O)NCCC(=O)NC(C)C(=O)NC(C)(C)C(=O)NC(C)(C)C(=O)NC(C)(C)C(=O)NCCC(=O)NC(C)(C)C(=O)NC(C)(C)C(=O)NC(C)(C)C(=O)NC(C)C(=O)NCCC(=O)O` (configuration not stated), the growth is -61.5% (active).
As to `NS(=O)(=O)c1ccc(Nc2nc(N/N=C/c3ccc4c(c3)OCO4)nc(Nc3ccccc3)n2)cc1`, the growth is 20%.
Still for that read-out and setting: to `O=[N+]([O-])c1ccc(NC(=S)NNC(=S)Nc2ccc(Br)cc2)cc1` belongs 79.4%; to `Cc1cc(=O)[nH]c(O)c1C#N`, 99.3%.
The same measure, in the same setting: in the case of `Cc1ccc(OCc2occc2C(=O)N2CCOCC2)cc1` it was 104%; in that of `O=C1C(SCc2ccccc2)=C(Cl)CN1c1ccccc1`, 18.5%.
The same measure, in the same setting: to `COc1ccc(C2C(C#N)=C(/N=C/c3ccc(Cl)cc3)Oc3c2sc2c(C)cccc32)cc1` (configuration not stated) belongs 16.5%.
As for `CN(C)CCNc1ccc2ncc(C#Cc3cncc(C(=O)Nc4ccc(CN5CCN(C)CC5)c(C(F)(F)F)c4)c3)n2n1`, the growth was 0.232% (active).
Same read-out and setting: in the case of `CN1CCC[C@]2(C)[C@H]3CC[C@@H]4[C@@H]5[C@H]6OC[C@@]5(CCC6(C)C)CC[C@@]4(C)[C@]3(C)CC[C@H]2C1(C)C` it was 5.47% (active).
The same measure, in the same setting: in the case of `COc1ccccc1/C=C/C(=O)c1nnn(-c2ccc(F)cc2)c1C` it was 13.2%; in that of `CC(C)[C@H]1c2[nH]c3ccccc3c2C[C@H]2C(=O)N(CCCCCCC(=O)NO)CC(=O)N12`, 33.6%.
Still for that read-out and setting: to `COC(=O)CCCNCCCn1ccc2cc(NCc3cccc(-c4ccccc4)c3C)ccc21` belongs -14.7% (active); to `C=C(C=O)[C@@H]1CC[C@]2(C(=O)O)CC[C@]3(C)C(CC[C@@H]4[C@@](C)(CCC#N)[C@H](C(=C)C=O)CC[C@]43C)[C@@H]12` (some centres not stated), 0.41% (active); to `CC1(C)CC[C@]23CC[C@]4(C)[C@H](CC[C@@H]5[C@@]6(C)CC[C@H](NCO)C(C)(C)[C@@H]6CC[C@]54C)[C@H]2[C@H]1OC3`, 3.69% (active).
In the case of `O=C1/C(=C/C=C/c2ccco2)SC(=S)N1Cc1ccccc1`, the growth is 46.3%.
Still for that read-out and setting: in the case of `COc1ccc(/C=N/NC(=O)c2c(N)nn(C)c2Nc2ccccc2)cc1Oc1ccccc1` it was 87.8%; in that of `Cc1[nH]c(C(=O)Nc2ccc(S(=O)(=O)N3CCCCC3)cc2OCCOCCOCCOCCOCCOCCOCCOCCOCCOc2cc(S(=O)(=O)N3CCCCC3)ccc2NC(=O)c2[nH]c(C)c3c2CCCCC3=O)c2c1C(=O)CCCC2`, 10.9%; in that of `COc1ccc(C(=NNS(=O)(=O)c2ccc(C)cc2)c2ccccc2)cc1OC`, 111%.
Still for that read-out and setting: to `CNC(=O)c1cc(Oc2ccc3c(c2)sc2nc(-c4ccc(N(C)C)cc4)cn23)ccn1` belongs 13.2%; to `CN1CCN(Cc2ccc(/C=N/Nc3ccnc4cc(Cl)ccc34)cc2)CC1`, 2.66% (active); to `O=C1Nc2ccccc2/C1=N\c1nnc(-c2ccccc2)o1`, 105%.
Still for that read-out and setting: in the case of `COc1ccc2c(c1)C=CC1(O2)Oc2ccc(OC)cc2C=C1C` (configuration not stated) it was 11.3%; in that of `Cn1cc(-c2nn3cc(-c4ccncc4)nc3s2)c2cc(Br)ccc21`, 8.33% (active).
For `C#Cc1nc(/C=C/CCCCCCC(=O)NO)cs1`, the growth was -39.9% (active).
Still for that read-out and setting: in the case of `CC[C@]12CC(C(=O)OC)=C3Nc4ccccc4[C@@]34CCN(C14)[C@@H]1c3cc4c(cc3O[C@@H]1[C@H]2O)NC1=C(C(=O)OC)C[C@@]2(CC)C3N(CC[C@@]143)C[C@H]1O[C@H]12` (some centres not stated) it was 6.59% (active); in that of `O=C(CCCCCCN1CC(=O)N2[C@@H](C3CC3)c3[nH]c4ccccc4c3C[C@H]2C1=O)NO`, 36.5%.

The test system of another assay is RPMI-8226 leukemia. Described as above. The following applies: 10 µM unless noted.
In the case of `Nc1cc(C(=O)N/N=C\c2ccc(OC(F)F)c(OC3CCCC3)c2)nn1CC(O)c1ccccc1` (configuration not stated), the growth is 87.5%.
The same measure, in the same setting: to `Clc1ccc2[nH]cc(-c3nn4cc(-c5ccncc5)nc4s3)c2c1` belongs 53.2%.
On the same count and under the same terms, to `CN1CC[C@@H]2[C@@]3(C)CC[C@H](O)C(C)(C)[C@@H]3CC[C@@]2(C)[C@]2(C)CC[C@@]3(CO)CCC(C)(C)C[C@@H]3C12` (some centres not stated) belongs 74.6%; to `Brc1cc(-c2cc(-c3ccc4c(c3)OCCO4)[nH]n2)cs1`, 29.9%; to `NS(=O)(=O)c1ccc(Nc2nc(Nc3ccccc3)nc(N3N=C(c4ccc(Cl)cc4)CC3c3ccc(Cl)cc3)n2)cc1` (configuration not stated), 37.1%.
On the same count and under the same terms, to `O=C(N/N=C\c1ccc([N+](=O)[O-])cc1)c1ccc2nc(-c3ccc(Br)cc3)[nH]c2c1` belongs 6.03% (active).
With `O=C(/C=C/c1cccc(C(F)(F)F)c1)Nc1cccc(C(F)(F)F)c1`, the growth was 24.4%.
The same measure, in the same setting: in the case of `Brc1cccc(-c2cc(-c3ccc4c(c3)OC=CO4)[nH]n2)c1` it was 22.5%.
Same read-out and setting: to `CCc1cc2c(cc1Cl)nc1c(=O)[nH]c(=O)nc-1n2CCOCC(C)C` belongs 66.6%.
Still for that read-out and setting: to `CCCCSC1=C(Cl)CN(c2ccccc2)C1=O` belongs 78%; to `Brc1ccc(-c2cc(-c3ccc4c(c3)OC=CO4)n[nH]2)s1`, 93.6%.
Regarding `O=c1c2cc(-c3ccc(F)cc3F)ccc2n(Nc2ccccc2)c(=O)n1-c1cccc(C(F)(F)F)c1`, the growth was -6.8% (active).
With `CN1CCN(CCCCCC(=O)Nc2nc(-c3cccc(NS(=O)(=O)c4cccc5c(N(C)C)cccc45)c3)cs2)CC1`, the growth is 34.9%.
On to `CCCCc1nc2c(N)nc3ccccc3c2n1Cc1cccc(CN)c1`, for which the growth is 42.5%.
On the same count and under the same terms, to `CCCCCCCCCCCC(=O)NC(C)(C)C(=O)N1CCCC1C(=O)NC(C)(C)C(=O)NC(C)(C)C(=O)N1CCCC1C(=O)NC(C)(C)C(=O)NC(C)(C)C(=O)N1CCCC1C(=O)NC(C)C(=O)NCCC(=O)NC(C)C(=O)NC(C)(C)C(=O)NC(C)(C)C(=O)NC(C)(C)C(=O)NCCC(=O)NC(C)(C)C(=O)NC(C)(C)C(=O)NC(C)(C)C(=O)NC(C)C(=O)NCCC(=O)O` (configuration not stated) belongs -54.4% (active); to `NS(=O)(=O)c1ccc(Nc2nc(N/N=C/c3ccc4c(c3)OCO4)nc(Nc3ccccc3)n2)cc1`, 54.3%; to `O=[N+]([O-])c1ccc(NC(=S)NNC(=S)Nc2ccc(Br)cc2)cc1`, 79.4%.
Same read-out and setting: in the case of `Cc1cc(=O)[nH]c(O)c1C#N` it was -72% (active); in that of `Cc1ccc(OCc2occc2C(=O)N2CCOCC2)cc1`, 97.7%; in that of `O=C1C(SCc2ccccc2)=C(Cl)CN1c1ccccc1`, 83.9%.
Same read-out and setting: to `COc1ccc(C2C(C#N)=C(/N=C/c3ccc(Cl)cc3)Oc3c2sc2c(C)cccc32)cc1` (configuration not stated) belongs 22.6%.
Consider `CN(C)CCNc1ccc2ncc(C#Cc3cncc(C(=O)Nc4ccc(CN5CCN(C)CC5)c(C(F)(F)F)c4)c3)n2n1`, for which the growth is -11.2% (active).
Same read-out and setting: to `CN1CCC[C@]2(C)[C@H]3CC[C@@H]4[C@@H]5[C@H]6OC[C@@]5(CCC6(C)C)CC[C@@]4(C)[C@]3(C)CC[C@H]2C1(C)C` belongs 30.2%.
On the same count and under the same terms, in the case of `COc1ccccc1/C=C/C(=O)c1nnn(-c2ccc(F)cc2)c1C` it was 20.9%; in that of `CC(C)[C@H]1c2[nH]c3ccccc3c2C[C@H]2C(=O)N(CCCCCCC(=O)NO)CC(=O)N12`, 58.6%.
On the same count and under the same terms, in the case of `COC(=O)CCCNCCCn1ccc2cc(NCc3cccc(-c4ccccc4)c3C)ccc21` it was 28.3%.
`C=C(C=O)[C@@H]1CC[C@]2(C(=O)O)CC[C@]3(C)C(CC[C@@H]4[C@@](C)(CCC#N)[C@H](C(=C)C=O)CC[C@]43C)[C@@H]12` (some centres not stated): the growth was -8.52% (active).
On the same count and under the same terms, in the case of `CC1(C)CC[C@]23CC[C@]4(C)[C@H](CC[C@@H]5[C@@]6(C)CC[C@H](NCO)C(C)(C)[C@@H]6CC[C@]54C)[C@H]2[C@H]1OC3` it was 19.3%; in that of `O=C1/C(=C/C=C/c2ccco2)SC(=S)N1Cc1ccccc1`, 93.6%.
Same read-out and setting: to `COc1ccc(/C=N/NC(=O)c2c(N)nn(C)c2Nc2ccccc2)cc1Oc1ccccc1` belongs 82.1%; to `Cc1[nH]c(C(=O)Nc2ccc(S(=O)(=O)N3CCCCC3)cc2OCCOCCOCCOCCOCCOCCOCCOCCOCCOc2cc(S(=O)(=O)N3CCCCC3)ccc2NC(=O)c2[nH]c(C)c3c2CCCCC3=O)c2c1C(=O)CCCC2`, 10.6%.
Take `COc1ccc(C(=NNS(=O)(=O)c2ccc(C)cc2)c2ccccc2)cc1OC`: the growth was 93.6%.
`CNC(=O)c1cc(Oc2ccc3c(c2)sc2nc(-c4ccc(N(C)C)cc4)cn23)ccn1`: the growth is 6.21% (active).
As to `CN1CCN(Cc2ccc(/C=N/Nc3ccnc4cc(Cl)ccc34)cc2)CC1`, the growth is 46.7%.
Still for that read-out and setting: to `O=C1Nc2ccccc2/C1=N\c1nnc(-c2ccccc2)o1` belongs 101%; to `COc1ccc2c(c1)C=CC1(O2)Oc2ccc(OC)cc2C=C1C` (configuration not stated), 19%; to `Cn1cc(-c2nn3cc(-c4ccncc4)nc3s2)c2cc(Br)ccc21`, 15.2%.
On the same count and under the same terms, in the case of `C#Cc1nc(/C=C/CCCCCCC(=O)NO)cs1` it was -12.7% (active); in that of `CC[C@]12CC(C(=O)OC)=C3Nc4ccccc4[C@@]34CCN(C14)[C@@H]1c3cc4c(cc3O[C@@H]1[C@H]2O)NC1=C(C(=O)OC)C[C@@]2(CC)C3N(CC[C@@]143)C[C@H]1O[C@H]12` (some centres not stated), -3% (active).
Still for that read-out and setting: in the case of `O=C(CCCCCCN1CC(=O)N2[C@@H](C3CC3)c3[nH]c4ccccc4c3C[C@H]2C1=O)NO` it was 56.2%.
